Screening data (PubChem)
TGFb inhibitor = qHTS for Inhibitors of TGF-b; HepG2 CAGA-GFP TGF-b/SMAD3 reporter, GFP fluorescence, 18 h; TGF-beta stimulated, 500 pg/mL final; Potency, µM (top dose mostly 46.1 µM), for the others: top-dose activity, negative = inhibition, most hits filed as inhibitors; 410,000 compounds, 1.2% hits; AID 588855, 2011; also: % is scaled to controls: 0 for no effect and ±100 for the full control effect; nearly all actives have a fitted effect of over 65% in size
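HEPG2 CAGA-GFP, 1000 cells/well; 2 h settle, 37 C; cpd via pin tool; TGF-b 500 pg/mL final; 18 h, 37 C; GFP imaging ex488/em500-530; %Activity normalised to -TGF-b and +DMSO controls; CRC fit, curve class.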
ATXN2 expr inh = Primary qHTS for Inhibitors of ATXN expression | HEK-293 ATXN2-luciferase reporter, luminescence, 24 h | Potency, µM (series often up to 57 µM), for inactives: at the highest dose activity change, negative = inhibition, hits mostly inhibitors | 360,000 compounds, 0.72% hits | AID 1745845, 2022; also: % is scaled to controls: 0 for no effect and ±100 for the full control effect; nearly all actives have a fitted effect of over 55% in size
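ATXN2-luciferase reporter cells (luciferase flanked by upstream and downstream ATXN2 gene portions) were treated 24 h at 37 °C with compounds at up to 57 uM. SteadyGlo luminescence gave expression; GF-AFC fluorescence gave viability.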
A549 viability = Nrf2 qHTS screen for inhibitors: counterscreen for cytotoxicity. A549 ARE-Fluc cells, CellTiter-Fluor viability, 18-24 h. Potency, µM (doses to about 46 µM), for inactives: at the top dose activity change, negative = cytotoxicity, hits mostly inhibitors. 390,000 compounds, 0.16% hits. AID 504648, 2011; also: % is scaled to controls: 0 for no effect and ±100 for the full control effect
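Cytotoxicity counterscreen: CellTiter-Fluor fluorescence was measured in A549 ARE_Fluc cells after 18-24 h of compound exposure in a concentration series. The subsequent BugLite luminescent read reports ARE-luciferase activity.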
S2 tox = Viability Counterscreen for Primary qHTS for Inhibitors of ATXN expression. S2 cells (HEK-293 line with an ATXN2-luciferase reporter) viability, CellTiter-Fluor protease fluorescence, 24 h. Potency, µM (highest dose often 56.7 µM), most hits filed as cytotoxic. 400,000 compounds, 0.49% hits. AID 651635, 2014; also: nearly all actives have a fitted effect of over 40% in size
Nrf2 inh = Nrf2 qHTS screen for inhibitors; 360,000 compounds, 2.1% hits; Potency, µM (highest dose often 46 µM), without a hit: top-dose activity change, negative = inhibition, most hits filed as inhibitors; A549 ARE-Fluc reporter, luciferase luminescence, 18-24 h; also: % is scaled to controls: 0 for no effect and ±100 for the full control effect; nearly all actives have a fitted effect of over 60% in size
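In this cell-based qHTS, ARE-driven firefly luciferase in A549 cells reports Nrf2 activity; the luminescent signal after BugLite lysis is the measured value, with a prior CellTiter-Fluor read for cell health.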
HepG2 viability = qHTS for Inhibitors of TGF-b: Cytotox Counterscreen. Potency, µM (doses to about 46.1 µM), without a hit: at the highest dose activity change, negative = cytotoxicity, actives largely listed as cytotoxic. 410,000 compounds, 0.76% hits. AID 588856, 2011. HepG2 CAGA-GFP viability, ATP luminescence, 18 h
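HepG2 CAGA-GFP cells (1000/well, DMEM with 1% FBS) received compound, then TGF-beta at 500 pg/mL final, and were incubated 18 hours at 37 degrees C. Viability was read by CellTiter-Glo luminescence. Media-only wells were set as complete cell-killing and DMSO as no toxicity.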
An asterisk follows results filed as active; [ ] = dose if it differs, or a comment. The list is not random: actives were taken first. Their share in the collection is about 3.8%. Calls follow the shape of the dose curve; as a rule, active = well fitted curve in the direction sought with a large enough effect; inconclusive = small, poorly fitted or top-dose-only effect, or another doubt; inactive = no such curve, though single readings can be large; an effect the other way counts as inactive or inconclusive. Potency is read from the fitted curve at half-maximal effect.

Results for CC(=O)C(=Nc1ccc(Cl)cc1Cl)NNc1cccc(Cl)c1 ?
TGFb inhibitor: 22µM*; ATXN2 expr inh: -25%; A549 viability: -13%; S2 tox: inactive; Nrf2 inh: -28%; HepG2 viability: -47%

Results for Cc1ccc(C(=O)N/C(=C\c2ccc(-c3ccc(Br)cc3)o2)C(=O)NCCCN(C)C)cc1 ?
TGFb inhibitor: 7.1µM*; ATXN2 expr inh: 10µM*; A549 viability: inconclusive; S2 tox: 32µM*; Nrf2 inh: inconclusive; HepG2 viability: 4.5µM*

What do the screens show for `NCC/C=C1/c2ccccc2CSc2ccccc21`?
TGFb inhibitor: inconclusive; ATXN2 expr inh: -30%; A549 viability: -19%; S2 tox: inactive; Nrf2 inh: 1%; HepG2 viability: 16µM*

Results for O=C1CCSC2(C(=O)N(Cc3ccc(F)cc3)c3ccccc32)N1c1ccc(Cl)cc1 (stereo unspecified) ?
TGFb inhibitor: inconclusive; A549 viability: -1%; Nrf2 inh: -18%; HepG2 viability: -58%

What do the screens show for `COc1cccc(NC(=O)C2CCN(S(=O)(=O)c3ccc4c(c3)CC(C)N4C(C)=O)CC2)c1` (stereo unspecified)?
TGFb inhibitor: -18%; ATXN2 expr inh: -36%; A549 viability: -4%; S2 tox: inactive; Nrf2 inh: inconclusive; HepG2 viability: -1%

Results for Clc1ccc(CNc2cc(-c3ccccc3)nc3nncn23)cc1 ?
TGFb inhibitor: inconclusive; ATXN2 expr inh: inconclusive; A549 viability: 2%; S2 tox: inactive; Nrf2 inh: -28%; HepG2 viability: -27%

How did COc1cc(/C=N\Nc2nc3ccccc3[nH]2)cc(OC)c1OC do in these assays?
TGFb inhibitor: inconclusive; ATXN2 expr inh: 4%; A549 viability: 14%; S2 tox: inactive; Nrf2 inh: 5.8µM*; HepG2 viability: -38%

Results for Cc1ccccc1-c1cnc(C(O)c2c(C)ccc3ccccc23)[nH]1 (stereo unspecified) ?
TGFb inhibitor: 15%; ATXN2 expr inh: -16%; S2 tox: inactive; HepG2 viability: -13%

Results for O=C(O)CC/C(=N/Nc1ncc(C(F)(F)F)cc1Cl)C(=O)O ?
TGFb inhibitor: -1%; ATXN2 expr inh: -8%[11.3 µM]; A549 viability: 2%; S2 tox: inactive; Nrf2 inh: 16%; HepG2 viability: 4%

How did O=S(=O)(Nc1c(Br)cc(Br)c2cccnc12)C1CCCCC1 do in these assays?
TGFb inhibitor: -12%; A549 viability: 10%; Nrf2 inh: -1%; HepG2 viability: -4%

What do the screens show for `COc1cccc(Nc2nc(C(N)C3CCCCC3)cs2)n1` (stereo unspecified)?
TGFb inhibitor: inconclusive; ATXN2 expr inh: 0%; HepG2 viability: 16µM*

How did Cc1nn(C)c(Sc2ccccc2N)c1[N+](=O)[O-] do in these assays?
TGFb inhibitor: -11%; A549 viability: -1%; S2 tox: inconclusive; Nrf2 inh: 8%; HepG2 viability: 12%

How did CCC(=O)Nc1nc2ccccc2n1Cc1ccccc1Cl do in these assays?
TGFb inhibitor: inconclusive; A549 viability: inconclusive; S2 tox: inconclusive; Nrf2 inh: inconclusive; HepG2 viability: -37%

What do the screens show for `CC(C)(C)n1[nH]c2c3c(ccc2c1=O)C(=O)c1ccccc1C3=O`?
TGFb inhibitor: 10µM*; ATXN2 expr inh: -21%; A549 viability: -20%; S2 tox: inconclusive; Nrf2 inh: inconclusive; HepG2 viability: 6.3µM*

How did O=[N+]([O-])c1nn(-c2ccccc2)n(O)c1=NC1CCN(Cc2ccccc2)CC1 do in these assays?
TGFb inhibitor: inconclusive; ATXN2 expr inh: inconclusive; A549 viability: 18µM*; S2 tox: inactive; Nrf2 inh: 12%; HepG2 viability: -72%

What do the screens show for `COc1ccc(N2CCN(C(=O)CCc3ccc(S(=O)(=O)NCC(C)C)cc3)CC2)cc1`?
TGFb inhibitor: -19%; ATXN2 expr inh: -21%; A549 viability: -24%; S2 tox: inactive; Nrf2 inh: 26µM*; HepG2 viability: -3%

Results for CCC(=O)N1CCCC(C)(C(=O)Nc2ccc3oc(CC)nc3c2)C1 (stereo unspecified) ?
TGFb inhibitor: 3%; ATXN2 expr inh: 2%; S2 tox: inactive; HepG2 viability: 0%

Results for O=C(Nc1ccccc1)Nc1nc(-c2ccc(F)c(F)c2)cs1 ?
TGFb inhibitor: inconclusive; ATXN2 expr inh: 10%; A549 viability: -11%; Nrf2 inh: -4%; HepG2 viability: 4%

What do the screens show for `CCOC(=O)CSc1nnc(NC(=O)CCc2ccccc2)s1`?
TGFb inhibitor: -6%; A549 viability: 1%; S2 tox: inactive; Nrf2 inh: -1%; HepG2 viability: -4%

What do the screens show for `CCOC(=O)c1ccccc1NC(=O)Cc1ccc(OC)c(S(=O)(=O)N2CCOCC2)c1`?
TGFb inhibitor: -2%; ATXN2 expr inh: -10%; A549 viability: -25%; S2 tox: inactive; Nrf2 inh: 18µM*; HepG2 viability: -19%

Results for CCC(Oc1ccccc1)C(=O)Nc1ccc(C)c(S(=O)(=O)N2CCOCC2)c1 (stereo unspecified) ?
TGFb inhibitor: 0%; ATXN2 expr inh: 1%; A549 viability: -1%; S2 tox: inactive; Nrf2 inh: -5%; HepG2 viability: 6%

What do the screens show for `Cc1ccccc1NC(=O)c1ccccc1NC(=O)Cc1cccc2ccccc12`?
TGFb inhibitor: -16%; A549 viability: 11%; S2 tox: inactive; Nrf2 inh: 0%; HepG2 viability: -7%

Results for CCN1C(C(=O)c2ccccc2)=C(OC(=O)C(C)C)c2ccccc2S1(=O)=O ?
TGFb inhibitor: 11µM*; ATXN2 expr inh: -29%; A549 viability: inconclusive; S2 tox: inactive; Nrf2 inh: inconclusive; HepG2 viability: -38%

How did CCOc1ccc(CCNC(=O)c2cc3c(-c4ccccc4F)nn(C)c3s2)cc1OCC do in these assays?
TGFb inhibitor: 1%; ATXN2 expr inh: inconclusive; A549 viability: -7%; S2 tox: inconclusive; Nrf2 inh: 18µM*; HepG2 viability: -52%
